Data on 20 compounds can be found in PubChem BioAssay (NCI).

Each structure is given as a SMILES string. Compounds without any hit were thinned out: in the full panel of roughly 79,000, 15% have a hit. Values without a mark were called inactive. Activity calls are given as the source filed them. Rule as the data show it: active = growth inhibition above about 70%; inactive = the rest.

Assay [1] can be described thus: NCI Yeast Anticancer Drug Screen. Data for the rad50 strain (AID 155).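 Also: 0% = growth of vehicle-only cultures of the same strain.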 The following applies: S. cerevisiae rad50 strain growth inhibition; at 50.0 µM; stronger effect = higher value. The method in brief:
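Vehicle-treated cultures provide the reference for the growth inhibition reported for compound-exposed, repair-deficient yeast.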

The nature of assay [2]: NCI Yeast Anticancer Drug Screen. Data for the mec2-1 strain (AID 157). The following applies: S. cerevisiae mec2-1 strain, at 50.0 µM, stronger effect = higher value. The method in brief:
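Yeast mec2-1 mutant treated with compound. Readout: growth inhibition vs vehicle controls.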

Assay [3] is described as follows: NCI Yeast Anticancer Drug Screen. Data for the sgs1 mgt1 strain (AID 161).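 Also: 0% = growth of cultures given vehicle only.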 The following applies: S. cerevisiae sgs1 mgt1 strain, at 50.0 µM, stronger effect = higher value. The method in brief: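 Genetically altered yeast, compound exposure, growth inhibition relative to vehicle.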
A short description of assay [4]: NCI Yeast Anticancer Drug Screen. Data for the cln2 rad14 strain (AID 165).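 Also: 0% = growth equal to vehicle treated cultures.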 The following applies: S. cerevisiae cln2 rad14 strain, at 50.0 µM, stronger effect = higher value. The method in brief: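 cln2 rad14 yeast strain; compound exposure; growth inhibition read vs vehicle controls.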
Assay [5] is described as follows: NCI Yeast Anticancer Drug Screen. Data for the bub3 strain (AID 167). The following applies: S. cerevisiae bub3 mutant strain, at 50.0 µM, stronger effect = higher value. The method in brief: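 Mutant yeast screening strain plus compound; vehicle-treated cultures serve as the 0% inhibition reference.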
Assay [6] in a line: NCI Yeast Anticancer Drug Screen. Data for the mlh1 rad18 strain (AID 175). The following applies: S. cerevisiae mlh1 rad18 strain growth inhibition; at 50.0 µM; stronger effect = higher value. The method in brief:
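Yeast w/ defined DNA-repair lesions; compound exposure; growth vs vehicle controls → % inhibition.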

As for `COc1cccc2c1C(c1ccc3ccccc3c1)OC2=O` (stereo not given), the growth inhibition in assay [1] was -22.2%; in assay [2], -11.4%; in assay [3], -27.6%; in assay [4], 12.8%; in assay [5] it was -25.4%; in assay [6] it was -15.5%.
In the case of `Cc1ccc(NC(=O)Nc2ccc(Cl)c(Cl)c2)c(C)c1`, the growth inhibition in assay [1] is -6.05%; in assay [2], 11.2%; in assay [3] it was -1.75%; in assay [4] it was -16.6%; in assay [5], -4.2%; in assay [6] it was -20.9%.
For `CCC1SC(C)C(=O)NC1=O` (stereo not given), the growth inhibition is -14.8% in assay [1]; 3.9% in assay [2]; -0.7% in assay [3]; -14.3% in assay [4]; -8.2% in assay [5]; 37.1% in assay [6].
`CCC(CC)CC1CCCCC1=O` (stereo not given): the growth inhibition in assay [1] was 1.3%; in assay [2] it was -5.25%; in assay [3], -6.25%; in assay [4] it was 3.75%; in assay [5] it was -20.6%; in assay [6], -7.65%.
As to `C=C1CC[C@@H]2C(C)(C)CCC[C@@]2(C)[C@@H]1Cc1cc(O)ccc1O`, the growth inhibition in assay [1] is 86.8% (active); in assay [2] it was 88.6% (active); in assay [3] it was 87% (active); in assay [4], 87.2% (active); in assay [5] it was 87.9% (active); in assay [6], 87.5% (active).
With `CCOC(=O)/C(=C\c1ccnc2ccccc12)P(=O)(OCC)OCC`, the growth inhibition was 11.7% in assay [1]; 4% in assay [2]; 15.4% in assay [3]; 11.1% in assay [4]; 10.3% in assay [5]; 23.1% in assay [6].
Take `COC1/C=C/OC2(C)Oc3c(C)c(O)c4c(O)c(c5c(nc(-c6ccco6)n5-c5ccccc5)c4c3C2=O)NC(=O)/C(C)=C\C=C\C(C)C(O)C(C)C(O)C(C)C(OC(C)=O)C1C` (stereo not given): the growth inhibition in assay [1] was -6.2%; in assay [2], -13.8%; in assay [3] it was -19.8%; in assay [4] it was 14.2%; in assay [5] it was -18.8%; in assay [6] it was -22.7%.
Turning to `Cc1ccc(S(=O)(=O)Nn2nnnc2N)cc1`, the growth inhibition in assay [1] is -7.85%; in assay [2], 11.7%; in assay [3], -7.6%; in assay [4], -4.4%; in assay [5], -4.65%; in assay [6], 7.25%.
With `C=CCOC(=O)OCC=C`, the growth inhibition in assay [1] was 4%; in assay [2], -8.55%; in assay [3], 2%; in assay [4] it was -3.7%; in assay [5] it was 23.2%; in assay [6] it was 3.1%.
As for `c1ccc(CC2(c3ccccc3)OCc3ccccc32)cc1` (stereo not given), the growth inhibition in assay [1] is 6%; in assay [2], 12.2%; in assay [3], 17.6%; in assay [4] it was 15.4%; in assay [5] it was -2.2%; in assay [6], 20.5%.
Consider `N#C/C(=C\c1ccccc1)C(=O)Nc1ccccc1`, for which the growth inhibition is 17.3% in assay [1]; 3.5% in assay [2]; -1.35% in assay [3]; -4.15% in assay [4]; -4.7% in assay [5]; 22.6% in assay [6].
As for `Cc1ccc([Se](=C(C(=O)c2ccccc2)C(=O)c2ccccc2)c2ccc(C)cc2)cc1`, the growth inhibition was 82.4% (active) in assay [1]; 11.7% in assay [2]; 35.7% in assay [3]; 9.85% in assay [4]; 4.95% in assay [5]; 54.6% in assay [6].
As for `O=C(O)C[C@H]1CCCCC12CCOC2=O` (stereo not given in full), the growth inhibition in assay [1] was 10.8%; in assay [2], 6.7%; in assay [3], -0.7%; in assay [4], -18.6%; in assay [5], 22%; in assay [6], 9.85%.
Consider `O=C(COc1ccc(Cl)cc1C(=O)O)NCc1ccc([N+](=O)[O-])cc1`, for which the growth inhibition was -9.45% in assay [1]; 8.1% in assay [2]; 20.8% in assay [3]; -10.9% in assay [4]; -9.85% in assay [5]; -24.6% in assay [6].
As for `CSc1ccc(NC(=O)Nc2cc(C)ccc2Cl)cc1`, the growth inhibition in assay [1] was -2.05%; in assay [2], 23%; in assay [3], 25.9%; in assay [4], -4.05%; in assay [5], 41.1%; in assay [6], 19.6%.
With `CCOC(=O)/C(=C\c1cc(C)c(OC(C)=O)c(OC)c1)NC(=O)c1ccccc1`, the growth inhibition in assay [1] is -17.1%; in assay [2], -15.2%; in assay [3], -11.1%; in assay [4], 0.1%; in assay [5], -3.45%; in assay [6] it was -4.25%.
In the case of `CC12CC1CCCC2OC(=O)c1cc([N+](=O)[O-])cc([N+](=O)[O-])c1` (stereo not given), the growth inhibition was 4.75% in assay [1]; 2.15% in assay [2]; -5.7% in assay [3]; -12.7% in assay [4]; -7.65% in assay [5]; -0.15% in assay [6].
For the compound `CCOC(=O)CS`, the growth inhibition in assay [1] was 11.2%; in assay [2], -6.5%; in assay [3], -15.6%; in assay [4] it was 5.7%; in assay [5], 20.6%; in assay [6], 22.6%.
For `COc1ccc(OC)c(NC(=O)C2=C(C)NC(C)=C(C(=O)Nc3cc(OC)ccc3OC)C2c2cccc([N+](=O)[O-])c2)c1`, the growth inhibition in assay [1] was 1.05%; in assay [2] it was 8.65%; in assay [3], 1.9%; in assay [4], -9.3%; in assay [5] it was 7.5%; in assay [6] it was 4.25%.
`NC1=NC(c2ccccc2O)CC(=O)N1` (stereo not given): the growth inhibition in assay [1] is -6.4%; in assay [2], -8.25%; in assay [3] it was -12.9%; in assay [4], -32.6%; in assay [5] it was -3.9%; in assay [6] it was -6.35%.
